According to PubChem BioAssay AID463173 (ICCB-Longwood Screening Facility, Harvard Medical School, 2010):
The campaign covered roughly 52,000 compounds. About 1,700 (3.3%) were called active. No stated cut-off is given here; in the data, active means survival mostly below about 52% (no sharp cut-off); inactive means mostly above about 56%. The sample as a whole holds a higher share of actives than the screen did.

Each compound was assayed on Wild type (assay: S. aureus survival, RN4220 and DeltatarO strains – OD600, teichoic acid synthesis inhibitors, primary screen (AID 463173)). Conditions: S. aureus RN4220 wild type/DeltatarO growth, OD600, 18 h, hits give low values, screened at 18.75 µg/mL (by protocol).
`CCOCCn1ccc2c(OCC(=O)Nc3cccc([N+](=O)[O-])c3)cccc2c1=O` was tested, and the survival was 128% (inactive).
For `Cc1ccc(C)c(CSc2nnc(C)n3c2cc2sccc23)c1`, the survival was 65% (inactive).
In the case of `COc1ccc(Cn2c(CNS(=O)(=O)c3ccc(Cl)s3)nc3cccnc32)cc1`, the survival is reported as 78% (inactive).
In the case of `Cc1ccc(C(=O)COC(=O)c2cccc(NC(=O)c3ccc(Cl)cc3Cl)c2)cc1`, the survival is reported as 81% (inactive).
For `Cc1ccc(C(=O)CSc2nc(-c3ccccc3)nc3c2CCCC3)c(C)c1`, the survival was 58% (inactive).
`Cc1c(Cl)cccc1NC(=O)Nc1ccc2snnc2c1` was tested, and the survival was 24% (active).
With `CCSc1ncc(Cl)c(C(=O)Nc2ccc(S(=O)(=O)N(C)c3ccccc3)cc2)n1` the survival was 84% (inactive).
For `Clc1ccc(C(c2ccccc2)c2c[nH]c3ccccc23)s1` (stereo not given), the survival was 4% (active).
With `Cc1c(-c2nc(-c3ccc4c(c3)OCO4)no2)nnn1-c1ccc(C(C)C)cc1` the survival was 73% (inactive).
In the case of `Cc1ccc(CNC(=O)CCCCCn2c(=O)[nH]c3ccccc3c2=O)cc1`, the survival is reported as 146% (inactive).
`COc1cccc2sc(N3CCN(C(=O)CS(=O)(=O)c4ccc(Cl)cc4)CC3)nc12` was tested, and the survival was -6% (active).
With `CCc1ccccc1NS(=O)(=O)c1ccc2[nH]cc(C(=O)NC3CCCC3)c(=O)c2c1` the survival was 42% (inactive).
With `CCn1c(COc2ccccc2)nnc1SCC(=O)CC(=O)Nc1ccccc1OC` the survival was 100% (inactive).
In the case of `Cc1nn(C(=O)c2ccc(Br)cc2)c(C)c1S(=O)(=O)N1CCOCC1`, the survival is reported as 71% (inactive).
`COc1ccc(-c2nc(SCC(=O)Nc3ccccc3)c(-c3ccc(F)cc3)[nH]2)cc1OC` was tested, and the survival was 58% (inactive).
In the case of `CCc1ccccc1N1CC(c2nc3ccccc3n2CCCCOc2ccccc2)CC1=O` (stereo not given), the survival is reported as 19% (active).
In the case of `Cc1ccc(CNC(=O)CSc2nc3n[nH]c(C)c3c(=N)n2-c2ccccc2Cl)cc1`, the survival is reported as 83% (inactive).
With `Nc1nc2cc3c(cc2s1)OCCO3` the survival was 113% (inactive).
`COc1cccc(NC(=O)Cn2cc(C(=O)C3CCCCC3)c3ccccc32)c1` was tested, and the survival was 73% (inactive).
With `CCc1cccc(NC(=O)CSc2nc3ccccc3nc2N2CCCCC2)c1` the survival was -13% (active).
`COc1ccc(/C=C\c2onc(C)c2S(=O)(=O)N2CCC(C(=O)Nc3ccc(C)c(F)c3)CC2)cc1` was tested, and the survival was 93% (inactive).
In the case of `Cc1nn(Cc2ccccc2)c(C)c1NC(=O)c1cc(C(C)C)on1`, the survival is reported as 77% (inactive).
For `Cc1cccc(CNC(=O)C2CCC(CNS(=O)(=O)c3ccc4c(c3)CCCC(=O)N4)CC2)c1` (stereo not given), the survival was 65% (inactive).
`CCCc1noc(-c2ccc(N3CCCCC3)c([N+](=O)[O-])c2)n1` was tested, and the survival was 77% (inactive).
`O=Nc1c(O)n2c3c(cccc13)CCC2` was tested, and the survival was 124% (inactive).
For `Cc1c(Cl)cccc1NC(=O)CCS(=O)(=O)c1ccc2c(c1)CC(C)N2C(=O)C1CC1` (stereo not given), the survival was 85% (inactive).
`Cc1c(C(N)=O)sc2ncn(Cc3ccccc3)c(=O)c12` was tested, and the survival was 112% (inactive).
With `COCCCNC(=O)CSc1nc2c(sc3ccccc32)c(=O)n1CCc1ccc(OC)c(OC)c1` the survival was -6% (active).
In the case of `N#Cc1c(/N=C/c2ccc3c(c2)OCO3)oc(-c2ccccc2)c1-c1ccccc1`, the survival is reported as 115% (inactive).
`CCc1ccc(CNc2ncnc3onc(-c4ccc(Cl)cc4)c23)cc1` was tested, and the survival was 48% (inactive).
For `COc1ccc(-c2nc(CSCC(=O)NCc3ccccc3Cl)c(C)o2)cc1OC`, the survival was 70% (inactive).
In the case of `COc1ccc(Cl)cc1NC(=O)CCC(=O)N1CCOc2ccccc21`, the survival is reported as 83% (inactive).
For `O=C(Cc1ccc(Cl)cc1)NC1CC(=O)N(c2ccc3c(c2)OCCO3)C1` (stereo not given), the survival was 58% (inactive).
For `CCOc1ccccc1-c1noc(CSc2nnc(-c3ccccc3)n2-c2ccc(F)cc2)n1`, the survival was 117% (inactive).
`CC(C)(C)c1ccc(C(=O)N2CCCC(c3nc4c(nnn4Cc4cccc(F)c4)c(=O)[nH]3)C2)cc1` (stereo not given) was tested, and the survival was 17% (inactive).
For `O=C(CSc1nnc(-c2ccccc2Br)n1-c1ccccc1)c1ccc(F)cc1`, the survival was 4% (active).
For `Cc1cccc(NC(=O)CSc2nccn2Cc2ccc(F)cc2)c1C`, the survival was 71% (inactive).
`Cn1nc(C(=O)NCCc2ccc(Cl)cc2)c2c1-c1ccccc1SC2` was tested, and the survival was 82% (inactive).
`Oc1cccc(-c2nc(-c3cccs3)c(-c3cccs3)[nH]2)c1` was tested, and the survival was 3% (active).
For `CCOC(=O)c1ccc2c(c1)[C@@H]1C=CC[C@@H]1[C@H](c1cccc(OC)c1OC)N2`, the survival was 0% (active).
`Cc1ccc(C2Nc3cc(C)c(C)cc3-n3c(-c4ccccc4)c4c(=O)n(C)c(=O)n(C)c4c32)o1` (stereo not given) was tested, and the survival was 77% (inactive).
In the case of `FC(F)(F)c1cccc(-c2nnn3c2nc(NC2CCCCC2)c2ccccc23)c1`, the survival is reported as 28% (inactive).
With `CCOc1ccc(OCC)c(NC(=O)c2cnn(-c3ccc(F)cc3)c2C2CCN(C(=O)OC(C)(C)C)CC2)c1` the survival was 14% (active).
In the case of `CCCNC(=O)c1ccc2c(c1)sc1nc(-c3ccc(C)cc3)cn12`, the survival is reported as 103% (inactive).
In the case of `COc1ccc(S(=O)(=O)Nc2ccc(-c3cn4ccsc4n3)cc2)cc1C`, the survival is reported as 133% (inactive).
`CCOC(=O)/C(C#N)=C/c1ccc(-c2ccccc2)o1` was tested, and the survival was 81% (inactive).
In the case of `CCOC(=O)c1cnn(Cc2ccccc2)c1N`, the survival is reported as 104% (inactive).
`COc1ccc(OCCn2c(C(C)Oc3ccccc3)nc3ccccc32)cc1` (stereo not given) was tested, and the survival was 72% (inactive).
With `CC(C)NC(=O)C1CCCN(c2ncnc3c2nc2n3CCCCC2)C1` (stereo not given) the survival was 73% (inactive).
`Cc1nnc(N2C(=O)c3oc4ccccc4c(=O)c3C2c2ccc(C(C)(C)C)cc2)s1` (stereo not given) was tested, and the survival was 129% (inactive).
With `COc1ccc(CC(=O)Nc2cc(-c3cn4cccnc4n3)ccc2C)cc1OC` the survival was 85% (inactive).
For `COc1cc(/C=C(\C#N)c2nc3ccccc3[nH]2)ccc1OCc1cccc(C(F)(F)F)c1`, the survival was 66% (inactive).
With `CC1CCN(S(=O)(=O)c2ccc3nc(N4CCN(c5ccccc5)CC4)ccc3c2)CC1` the survival was 77% (inactive).
With `O=C(O)c1ccccc1NC(=O)N1c2ccccc2Sc2ccccc21` the survival was 28% (inactive).
In the case of `CNC(=O)Nc1ccc2nc(C)sc2c1`, the survival is reported as 112% (inactive).
`COc1ccc(CNC(=O)C(C(C)C)N2Cc3ccccc3C2=O)cc1` (stereo not given) was tested, and the survival was -6% (active).
In the case of `CCN(CCCNC(=O)CN1N=C(c2ccc(OC)cc2)CCC1=O)c1cccc(C)c1`, the survival is reported as 124% (inactive).
For `CCCCOc1cccc(C2c3c(-c4cc(C)ccc4O)n[nH]c3C(=O)N2CCOC)c1` (stereo not given), the survival was 25% (inactive).
With `COc1ccc2c(c1)c1c(c(=O)n(Cc3ccccc3)c(=O)n1Cc1ccccc1)n2C` the survival was -3% (active).
`CCOC(=O)c1cc2occc2n1C(C)C(=O)OCC` (stereo not given) was tested, and the survival was 95% (inactive).
In the case of `CCc1ccc(CNc2nc3nc(C)c(Cc4ccccc4)c(=O)n3[nH]2)cc1`, the survival is reported as 93% (inactive).
`CCN(CC)C(=O)CSc1nnc(COc2ccc(Br)cc2)o1` was tested, and the survival was 102% (inactive).
In the case of `Cc1cccn2c(=O)c3cc(C(=O)NC(C)C)n(C)c3nc12`, the survival is reported as 82% (inactive).
For `CCn1nnc2cc(C(=O)Nc3ccc(OC)cc3)ccc21`, the survival was 73% (inactive).
`CCOc1ccccc1NC(=O)NC(CC)c1c(-n2cccc2)sc2c1CCN(C)C2` (stereo not given) was tested, and the survival was 69% (inactive).
For `Cc1cccc(OC(=O)c2cc(-c3ccc4c(c3)OCCO4)on2)c1C`, the survival was -6% (active).
`CCCN1C2CCCC1CC(NC(=O)c1ccc(F)cc1)C2` (stereo not given) was tested, and the survival was 108% (inactive).
With `CCc1ccccc1NC(=O)CCn1nc(C)c2c(C)n(-c3ccccc3)nc2c1=O` the survival was 88% (inactive).
In the case of `Cc1cccc(-c2nc3c4ccccc4nc(NCCc4ccccc4)n3n2)c1`, the survival is reported as 3% (active).
For `Cc1cc(C)cc(NC(=O)CSc2nccn2-c2ccccc2)c1`, the survival was 135% (inactive).
In the case of `COc1cc(NC(=O)c2ccc(C)cc2)ccc1NC(=O)c1cc2ccccc2o1`, the survival is reported as 75% (inactive).
With `O=C(CSc1n[nH]c(-c2ccccc2Cl)n1)N1CCN(c2ccccc2F)CC1` the survival was 123% (inactive).
In the case of `O=C(CSc1nnc(-c2ccc(F)cc2)o1)N1CCCc2ccccc21`, the survival is reported as 66% (inactive).
`Cc1ccc(Cl)cc1NC(=O)Nc1nnc(N(C)Cc2ccccc2)s1` was tested, and the survival was 93% (inactive).
In the case of `CC1CCCCN1CCCNC(=O)Cn1ncc2c3ccccc3n(Cc3ccccc3F)c2c1=O` (stereo not given), the survival is reported as 90% (inactive).
In the case of `CCc1ccc(C2c3c(-c4ccccc4O)n[nH]c3C(=O)N2Cc2cccnc2)cc1` (stereo not given), the survival is reported as 71% (inactive).
With `COc1ccc(CNC(=O)Cn2c(SCC(=O)Nc3ccc(OC)cc3)nc3ccccc32)cc1` the survival was 69% (inactive).
With `COc1ccccc1Nc1nc2ccc(Cl)cc2nc1-n1nc(C)cc1C` the survival was 138% (inactive).
`Cc1cccc(S(=O)(=O)c2cn(Cc3ccccc3)c3cc(N4CCCCC4)c(F)cc3c2=O)c1` was tested, and the survival was 99% (inactive).
For `Cc1ccc(C(=O)Nc2c(C)nc3ccccn3c2=O)cc1C`, the survival was 69% (inactive).
`O=C1N(Cc2ccccc2Cl)c2ccccc2C1(O)c1c[nH]c2ccccc12` (stereo not given) was tested, and the survival was 84% (inactive).
With `COc1cccc(NC(=O)N(Cc2c[nH]c3ccccc23)C2CCCCCC2)c1` the survival was 63% (inactive).
For `CCN(c1cccc(C)c1)S(=O)(=O)c1cc(Br)cc2c1N(C(C)=O)C(C)C2` (stereo not given), the survival was 75% (inactive).
With `O=C(Oc1cccc2cccnc12)c1ccccc1` the survival was 1% (active).
For `Cc1sc(NC(=O)COc2ccc(C(C)(C)C)cc2)c(C(=O)OC(C)C)c1C`, the survival was 10% (active).
For `COc1ccccc1CNC(=O)CCn1cnc2ccccc2c1=O`, the survival was -6% (active).
In the case of `Cc1cc(=O)[nH]c2nnc(SCc3c(F)cccc3Cl)n12`, the survival is reported as 140% (inactive).
`COc1ccc(OCCCn2c(=O)oc3ccc(C)cc32)cc1` was tested, and the survival was 2% (active).
For `O=C(NCC(c1cccs1)S(=O)(=O)c1cccs1)c1ccccc1` (stereo not given), the survival was 70% (inactive).
With `Cc1ccc2c(c1)-c1nc(-c3ccccc3)cc(-c3ccccc3)c1CO2` the survival was 79% (inactive).
With `Cc1cn2c(=O)c(S(=O)(=O)NCCc3ccc(Cl)cc3)c(C)nc2s1` the survival was 88% (inactive).
With `Cc1cccc(-c2nc(CSCC(=O)N3CCN(c4ccccc4)CC3)c(C)o2)c1` the survival was 18% (active).
`O=C(Cn1c(=O)oc2cc(S(=O)(=O)N3CCCC3)ccc21)NCc1ccc(Cl)cc1` was tested, and the survival was 138% (inactive).
With `Cc1ccc(C(C(=O)NC2CCCCC2)N(C)Cc2ccccc2)cc1` (stereo not given) the survival was -1% (active).
In the case of `COc1cc(NS(=O)(=O)c2cnc(N)nc2)cc(OC)c1`, the survival is reported as 64% (inactive).
